M1 ag: human M1 muscarinic receptor agonism; P11229; CHO-K1 hM1, Fluo-8 calcium fluorescence, agonist mode; 0% DMSO, 100% acetylcholine EC100; activation, % at 3 µM; 360,000 compounds, 0.33% hits;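 active means activation above the run's mean compound activation plus 3 SD, cut at about 16% in these data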;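 further: peak over basal fluorescence ratio within a 140 s kinetic read after compound addition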
Target sequence (P11229 whole entry, looked up): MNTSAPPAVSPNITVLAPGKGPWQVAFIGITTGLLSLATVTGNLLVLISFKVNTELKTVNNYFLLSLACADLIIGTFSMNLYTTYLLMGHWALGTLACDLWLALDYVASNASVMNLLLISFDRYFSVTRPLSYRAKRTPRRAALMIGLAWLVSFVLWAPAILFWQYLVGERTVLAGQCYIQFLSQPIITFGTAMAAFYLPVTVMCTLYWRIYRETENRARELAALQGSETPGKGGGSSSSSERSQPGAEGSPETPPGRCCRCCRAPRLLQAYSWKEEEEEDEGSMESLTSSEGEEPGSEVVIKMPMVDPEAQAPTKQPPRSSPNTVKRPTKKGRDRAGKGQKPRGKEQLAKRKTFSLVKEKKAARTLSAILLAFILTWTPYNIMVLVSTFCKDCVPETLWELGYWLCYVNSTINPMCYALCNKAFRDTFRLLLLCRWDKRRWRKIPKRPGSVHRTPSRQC
M1 ag parental: nonselective activator or artifact in parental CHO-K1 cells; Fluo-8 calcium fluorescence; scaled to maximal ATP response, vehicle zero; 360,000 compounds, 0.48% hits; activation, % at 3 µM; in the data active means activation above about 15%;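 further: untransfected CHO-K1 host cells lacking M1 receptor as counterscreen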
M1 PAM parental: M1 PAM counterscreen hit in parental CHO-K1 cells; 360,000 compounds, 0.02% hits; AID 602247; ATP EC20, Fluo-8 calcium fluorescence; 0% at ATP EC20, 100% at ATP max; activation, % at 3 µM;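 active means activation above the run cutoff, the mean activation of all test compounds plus 3 SD, cut at about 40% in these data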;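 further: peak over basal fluorescence ratio in a 140 s read after ATP addition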
M1 antag: antagonists of human M1 muscarinic receptor. CHO-K1 hM1, Fluo-8 calcium fluorescence, ACh EC80 antagonist. 360,000 compounds, 1.3% hits. P11229. inhibition, % at 3 µM;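 active means percent inhibition above its own plate's cutoff, namely the mean of that plate's compound wells plus 3 SD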;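 further: peak over basal fluorescence ratio during 140 s after agonist addition; 0% = ACh EC80 plus DMSO and 100% = DMSO alone without agonist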
CHRM1 PAM: positive allosteric modulators of human M1 muscarinic receptor; activation, % at 3 µM; CHO-K1 hM1, Fluo-8 calcium fluorescence, ACh EC20; 0% = ACh EC20, 100% = maximal ACh; 360,000 compounds, 0.088% hits; in the data active means activation above about 19%, passing the limit was not always enough
CHO-K1 Ca antag: counter-screen for M1 antagonists: effect in parental CHO-K1 cells; ATP-induced calcium, Fluo-8 fluorescence; inhibition, % at 3 µM; 360,000 compounds, 0.6% hits; AID 602250;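 active means inhibition above a per-plate cutoff, the plate's mean sample inhibition plus 3 SD, cut at about 24% in these data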;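 further: 0% = DMSO plus EC80 ATP and 100% = DMSO alone without ATP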
* marks the source's active call; other numbers are inactive results. The list is not random: actives were taken first. Their share in the collection is about 2.3%.

SMILES	M1 ag	M1 ag parental	M1 PAM parental	M1 antag	CHRM1 PAM	CHO-K1 Ca antag
O=C1N[C@@H](c2ccccc2)COC(=O)[C@@H](Cc2ccc(F)cc2)C/C=C\C[C@@H]1CC(=O)N(CCO)Cc1ccccc1	4	17*	-10	32	-19	8
CC1=C/C(=N\OC(=O)/C=C/c2ccccc2)C(C)=CC1=O	1	0	-4	0	11	28*
O=C(CNC(=O)c1nc[nH]c1C(=O)NCc1ccccc1)OCc1ccccc1	-3	7	12	38*	-19	-5
COc1cc(-c2cc3nc(NCc4cccc(Cl)c4)ccn3n2)cc(OC)c1OC	-4	3	15	0	-8	-13
O=C(Nc1cc(F)c(Br)cc1F)c1ccc(Cl)cc1	-3	7	0	39*	-18	2
CCN(Cc1cnn(C)c1)Cc1nc(C(c2ccccc2)c2ccccc2)no1	-5	0	-19	-12	1	8
CC(=O)c1ccc(NC(=S)NCCc2ccc(S(N)(=O)=O)cc2)cc1	-4	3	3	-4	3	-21
CCc1nnc(NC(=O)CSc2ccc(-c3nc4ccccc4[nH]3)cn2)s1	-6	6	-1	-6	-6	-10
CCOc1ccc(N(CC(=O)NC2CCCCC2)C(=O)CCC(=O)Nc2nc(C)cs2)cc1	-7	1	9	-16	8	-19
O=C(NC(=O)N1CCN(C(c2ccccc2)c2ccccc2)CC1)c1ccccc1	-5	1	12	66*	-22	-11
CCOC(=O)C1CCN(C(=O)c2sc3nc(-c4ccccc4)cn3c2C)CC1	-6	0	-4	-8	6	18
COCC(=O)NC1CC2CCCC(C1)N2Cc1ccccc1 (stereo not given)	-5	1	6	-6	3	-8
COc1ccc(N2CCN(C(=O)COC(=O)c3ccc(OC(F)F)cc3)CC2)cc1	0	0	6	-13	10	-15
COc1cc(S(=O)(=O)N(Cc2cccs2)CC2CCCO2)ccc1-n1cnnn1 (stereo not given)	-11	1	4	-2	-1	1
Cc1ccc2oc(C(=O)NCc3ccccc3)cc(=O)c2c1	0	6	-11	0	2	3
Cc1ccc(S(=O)(=O)NCC(C)NC(=O)CN2CCOCC2)cc1 (stereo not given)	1	0	2	-7	4	-11
COc1ccccc1NC(=O)c1cc(OC)c(OC)cc1[N+](=O)[O-]	-8	16*	1	0	9	10
CN(C)CCCN(C(=O)c1cc(Cl)sc1Cl)c1nc2cc3c(cc2s1)OCO3	-4	2	-2	96*	-24	-4
Brc1cc2c(cc1Br)OCCOCCOCCOCCO2	-7	1	9	-9	2	0
CCOC(=O)CC1C(=O)NCCN1C(=O)c1c(Cl)cccc1Cl (stereo not given)	-4	2	6	-16	10	-11
CCOC(=O)N1CCC(NCCNC(=O)c2ccc(F)cc2)CC1	63*	0	17	68*	-33	-21
COc1cc(/C=C2\C(=N)N3N=C(S(C)(=O)=O)SC3=NC2=O)ccc1OS(=O)(=O)c1ccc(C)cc1	-3	0	5	-12	11	-13
COC(=O)c1ccc(C23CC4(C2)[C@H](CN(C)[C@@H]4c2ccccc2)C3c2ccc(Cl)nc2)cc1 (stereo not given in full)	-7	5	11	70*	-35	6
O=C(COc1ccc(F)cc1)NCCNC(=O)COc1ccc(F)cc1	-2	0	8	4	1	-10
COC(=O)c1c(C)[nH]c(C(=O)OC(C)C(=O)NC2CCCCC2C)c1C (stereo not given)	8	0	-9	-13	26*	-7
COc1ccc(Cl)cc1Cn1c(C)c(C(=O)NCc2ccccc2C(F)(F)F)sc1=O	-8	0	-9	14	-11	4
Cc1ccc2c(c1)CCCN2CC(=O)Nc1cc(S(=O)(=O)N2CCCC2)ccc1Cl	-8	0	-3	-9	-5	-14
CCN(CC(=O)Nc1c(F)cccc1F)C(=O)CNC(=O)c1ccc(Br)o1	0	1	8	-8	5	0

From PubChem BioAssay
